High-throughput results (PubChem)
RGS4 inhibitor = Inhibitors of Regulator of G Protein Signaling (RGS) 4: qHTS | Regulator of G-protein signaling 4 (Homo sapiens), P49798 | Transcreener GDP fluorescence polarization, RGS4-accelerated GTP hydrolysis | Potency, µM (top dose mostly 114 µM), for the others: top-dose activity change, negative = inhibition, usual class: inhibitors | 0.039% of 390,000 active | AID 504845, 2011; further: potency means the concentration at half of the fitted maximal effect; on the % scale 0 is the no-effect control and ±100 the full control effect; nearly all actives have a fitted effect of over 75% in size
Target sequence (P49798 whole entry, looked up): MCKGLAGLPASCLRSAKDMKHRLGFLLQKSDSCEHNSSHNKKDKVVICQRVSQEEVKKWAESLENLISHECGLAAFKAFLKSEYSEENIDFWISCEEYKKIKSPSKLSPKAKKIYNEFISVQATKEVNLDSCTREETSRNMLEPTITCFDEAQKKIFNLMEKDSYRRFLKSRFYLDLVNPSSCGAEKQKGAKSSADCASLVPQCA
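MLSMR compounds (23 nl, pin-transferred) preincubated 10 min at room temperature with a 500nM (2x) first reagent, then RGS4 at 900nM (2x) plus Transcreener GDP mix added; fluorescence polarization (620/688 nm) read before and after 90 min at 30 °C.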
LDHA block = qHTS assay for inhibitors of human lactate dehydrogenase; L-lactate dehydrogenase A chain (Homo sapiens), P00338; purified LDHA, NADH/diaphorase-resazurin fluorescence; hits give low values; activity change, % (values are at about 110 or 230 µM); 0.15% of 480,000 active; AID 1347041, 2019; in the data active means activity change below about -30%;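 further: plate controls were DMSO wells for no effect and wells without enzyme for full effect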
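Human LDH5 at 2 nM final in Tris HCl pH 7.4 with 0.06 mM NADH and 0.2 mM pyruvate, reacted 5 minutes at room temperature. Remaining NADH coupled via diaphorase/resazurin; resorufin fluorescence read at 0 and 20 minutes, normalized to enzyme-free and DMSO wells.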
AT treatment = qHTS Assay for Identifying a Potential Treatment of Ataxia-Telangiectasia; F2112 A-T fibroblasts, KAP-1 phosphorylation AlphaLISA; neocarzinostatin DNA damage 30 min before lysis; 0.19% of 320,000 active; Potency, µM (doses to about 57.5 µM), for the others: at the top dose activation, most hits filed as activators; AID 485349, 2010; further: potency means the concentration at half of the fitted maximal effect; % of control where 0% means no effect; nearly all actives have a fitted effect of over 45% in size
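hTERT-immortalized A-T patient fibroblasts (F2112), 500 cells/well in OPTI-MEM, 1% FBS, got compounds for 60 min, then NCS for 30 min at 37C. Lysates were then assayed for phospho-KAP-1 by AlphaLISA (anti-pKAP1 donor, anti-KAP1 acceptor beads), 6 hr at 25C.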
Apoferritin bind = qHTS Assay for Identification of Novel General Anesthetics; Ferritin light chain (Equus caballus), P02791; apoferritin/1-aminoanthracene competitive binding, fluorescence; Potency, µM (titrated, usually from 77.5 µM), inactives show at the top dose activity change, negative = displacement, hits mostly inhibitors; 0.074% of 350,000 active; AID 485281, 2010; further: potency means the concentration at half of the fitted maximal effect; on the % scale 0 is the no-effect control and ±100 the full control effect; nearly all actives have a fitted effect of over 20% in size
Target sequence (P02791 2-175 limits assumed): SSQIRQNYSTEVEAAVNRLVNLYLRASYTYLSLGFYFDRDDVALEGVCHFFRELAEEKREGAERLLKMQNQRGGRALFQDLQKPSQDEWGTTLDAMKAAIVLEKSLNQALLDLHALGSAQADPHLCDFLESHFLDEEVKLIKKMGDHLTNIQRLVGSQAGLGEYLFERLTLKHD
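Read-out: endpoint 1-AMA fluorescence, excitation 380 nm and emission 535 nm, after compounds sit 10 min at room temperature with 10 uM horse-spleen apoferritin in 50% saturated 1-AMA/PBS. Values come from four-parameter Hill fits.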
Starred values were filed as active, the others as inactive; ? = inconclusive; . = no result given; [ ] = dose if it differs, or a comment. Sampled rows, rich in hits. Any-hit rate of the full collection: about 0.35%. Unless noted, the call rests on the fitted dose curve; in most records, active means well fitted curve in the direction sought with a large enough effect; inconclusive means small, poorly fitted or top-dose-only effect, or another doubt; inactive means no such curve, though single readings can be large; an effect the other way counts as inactive or inconclusive.

SMILES	RGS4 inhibitor	LDHA block	AT treatment	Apoferritin bind
N#CCC(=O)N/N=C/c1ccc(N2N=C(c3ccccc3)CC2c2ccccc2)cc1 (stereo not drawn)	1%	-9	32µM*	142%
CCCCCCCCCn1ccc(=N)cc1	1%	-9	3.2µM*	-13%
O=[N+]([O-])c1ccc(Nc2ccccc2O)c2nonc12	-1%	3	-6%	18µM*
CN1CCN(C(=O)C2CCCN(S(=O)(=O)c3ccc(Cl)cc3)C2)CC1 (stereo not drawn)	7%	-33*	12%	2%
CCc1nnc(NC(=O)C(CC)CC)s1	-26%[56.9 µM]	-2	40µM*	-9%
COc1ccccc1CNC(c1ccccc1)c1ccccc1	29%	-8	28µM*	0%
COc1ccc(-c2sc3ccc(OC)cc3c2C#CCCO)cc1	-20%	5	?	3%
O=C1CCCC2=C1C(c1ccc(F)cc1F)Nc1nonc1N2 (stereo not drawn)	.	-33*	.	.
Cc1ccc(C(=O)C2OC(=O)C(C)(C)C(=O)C2(C)C)cc1 (stereo not drawn)	-23%	-5	0%	6.3µM*
CCn1nc(NC(=O)CC(C)C)c2cc3ccc(C)cc3nc21	-20%	-3	20µM*	42%
FC(F)(F)c1cccc(OCC2CNC(=S)O2)c1 (stereo not drawn)	-18%	-8	10µM*	-4%
Oc1ccc(C2=NN(c3ccccc3)C(c3ccc(F)cc3)C2)cc1 (stereo not drawn)	0%	4	24%	79%
O=C1/C(=C/c2cnc(-c3ccccc3)nc2)CS(=O)(=O)c2ccccc21	.	4	.	.
O=C1O/C(=C/Br)CCC1c1cccc2ccccc12 (stereo not drawn)	9.5µM*	.	.	.
CC(C)C[C@H](N)c1nnc(SCc2ccc(Cl)cc2)o1	17%	-4	40µM*	-5%
CCOc1cc(Br)c(C2C(C#N)=C(N)Oc3cc4c(cc32)OCO4)cc1OCC (stereo not drawn)	.	76	.	.
COCCN(C(=S)Nc1ccc(C)c(C)c1)C(C)c1ccco1 (stereo not drawn)	4%	1	2%	?
CC1CC(C)CN(CCCNC(=O)c2cn(C)c3ccc(S(=O)(=O)N4CCCC4)cc3c2=O)C1 (stereo not drawn)	13%	-6	40µM*	0%
Cc1oc2ccc(OCc3ccc(Cl)cc3)cc2c1C(=O)O	15%	8	0%	4%
Cc1ccc(N(CC(=O)N2CCC(C(N)=O)CC2)S(=O)(=O)c2ccc(Cl)cc2)cc1C	.	0	.	.
CC1CCCCN1C(=O)Nc1cccc(Cl)c1 (stereo not drawn)	14%	-11	0%	22µM*
Cc1cc2oc(=O)cc(CN(C)CCOc3ccc(F)cc3)c2cc1Cl	.	7	.	.
COc1cccc(Oc2coc3cc(OC(=O)c4ccc([N+](=O)[O-])cc4)ccc3c2=O)c1	.	-8	.	.
CCC(=O)Nc1nc(C)c(-c2csc(Nc3ccc(OC)cc3)n2)s1	.	7	.	.
NC(=O)C1CCN(C(=O)c2cc(-c3ccc(-c4ccccc4)cc3)nc3ccccc23)CC1	.	-4	.	.
SMILES	RGS4 inhibitor	LDHA block	AT treatment	Apoferritin bind
COc1cc(/C=C2\SC(=O)N(c3ccccc3Cl)C2=O)cc([N+](=O)[O-])c1O	-4%	-4	-5%	18µM*
O=C(NC1CCN(Cc2ccc(F)cc2)CC1)c1ccccc1	-5%	-5	17%	5%
COc1ccc(CCn2c(C)nc3c(c(=O)c4ccccc4n3C)c2=O)cc1	-20%	-4	-1%	-3%
CN(CC(=O)N(C)C1CCS(=O)(=O)C1)c1ccc2ccccc2c1 (stereo not drawn)	.	8	.	.
CCOc1ccccc1CN1CCC(O)CC1	11%	-20	-2%	-17%
COc1ccc(CC(=O)OCC(=O)c2ccc3c(c2)OCCCO3)cc1	.	-30*	.	.
O=c1ccn(C2OC(COP(=O)(O)OP(=O)(O)OP(=O)(O)O)C(O)C2O)c(=O)[nH]1 (stereo not drawn)	.	.	.	5%
CCOC(=O)N1CCc2c(sc3c2C(=O)NC(c2cccc4ccccc24)N3)C1 (stereo not drawn)	.	2	.	.
Cc1cc(/C=C/C(=O)c2ccccc2F)cc(C)c1O	.	1	.	.
Nc1ccc(Sc2ccc([N+](=O)[O-])cc2)cc1	-22%	-2	9%	11µM*
N#Cc1c(-c2ccccc2)cc(-c2cccs2)nc1SCCS(=O)(=O)c1nc2ccccc2s1	.	-3	.	.
